Experiment [1] can be described thus: antimalarial activity against Dd2 strain (AID 2302;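 active = growth inhibition above 50% at the single 2 µM test dose, taken to imply half-maximal potency below 2 µM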;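 note: 0% = DMSO untreated growth and 100% = chloroquine plus artemisinin killed control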). The conditions noted are these: P. falciparum Dd2 in RBCs, LDH growth readout, 72 h; at 2 µM; stronger effect = higher value.
Experiment [2] can be described thus: HepG2 cytotoxicity, primary screen, cytotoxicity control for P. falciparum antimalarial project, cell-based, ATP luminescence (AID 2303;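 active = inhibition above 50%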;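 note: 0% = DMSO wells and 100% = digitonin-killed cells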). The following applies: HepG2 viability, 24-48 h, at 10 µM, stronger effect = higher value.
For experiment [3], the target named is L-lactate dehydrogenase (Plasmodium falciparum (isolate CDC / Honduras)) (UniProt Q27743). Kind of experiment: PfLDH activity inhibition – cell lysate, 3D7 strain, counter-screen for P. falciparum growth inhibition project (AID 2304).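 Note: 0% = vehicle and 100% = reference inhibitor.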 The conditions noted are these: P. falciparum 3D7 crude extract, LDH APAD/NBT absorbance; at 2 µM; stronger effect = higher value.
A short description of experiment [4]: inhibition of 3D7 malaria parasite growth – strain 3D7 (AID 2306).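 Note: 0% = DMSO wells and 100% = chloroquine plus artemisinin control wells.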 The conditions noted are these: P. falciparum 3D7 erythrocytic growth, LDH absorbance, 72 h; at 2 µM; stronger effect = higher value.
For experiment [5], the target named is Calcium-dependent protein kinase 1 (Plasmodium falciparum (isolate 3D7)) (UniProt P62344). In words: PfCDPK1 kinase inhibitors, biochemical, TCAMS library (AID 1159585; cut-off not given, nearly all actives have IC50 up to about 0.98 µM;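 note: inhibitors leave more ATP so luminescence rises with inhibition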). The following applies: recombinant PfCDPK1, Kinase-Glo ATP depletion luminescence.
Experiment [6] concerns the target Plasmodium falciparum protein kinase 6 (PK6, PF3D7_1337100) (UniProt Q8IDW1). Kind of experiment: PfPK6 kinase inhibitors, biochemical, TCAMS library (AID 1159586). The conditions noted are these: recombinant PfPK6, Kinase-Glo ATP depletion luminescence.
Experiment [7] concerns the target Protein kinase 7 (PK7), Plasmodium falciparum 3D7 (PF3D7_0213400) (UniProt Q7YTF7). Kind of experiment: inhibition of Plasmodium PK7 catalytic activity – biochemical, TCAMS antimalarial set, Kinase-Glo luminescence (AID 1159587). The conditions noted are these: recombinant PfPK7, Kinase-Glo ATP depletion luminescence.
Experiment [8] concerns the target Calcium-dependent protein kinase 4 (Plasmodium falciparum (isolate 3D7)) (UniProt Q8IBS5). In words: PfCDPK4 kinase inhibitors, biochemical, TCAMS library (AID 1159588; cut-off not given, nearly all actives have IC50 up to about 0.91 µM). The conditions noted are these: recombinant PfCDPK4, Kinase-Glo ATP depletion luminescence.

SMILES strings stand for the structures. Values without a mark were called inactive. For part of these data: Measured potencies and affinities stand elsewhere. Activity calls are given as the source filed them. Unless noted, the rule behind the calls is not given here.

Sequence of Calcium-dependent protein kinase 4 (Plasmodium falciparum (isolate 3D7)) (Q8IBS5 whole entry, looked up): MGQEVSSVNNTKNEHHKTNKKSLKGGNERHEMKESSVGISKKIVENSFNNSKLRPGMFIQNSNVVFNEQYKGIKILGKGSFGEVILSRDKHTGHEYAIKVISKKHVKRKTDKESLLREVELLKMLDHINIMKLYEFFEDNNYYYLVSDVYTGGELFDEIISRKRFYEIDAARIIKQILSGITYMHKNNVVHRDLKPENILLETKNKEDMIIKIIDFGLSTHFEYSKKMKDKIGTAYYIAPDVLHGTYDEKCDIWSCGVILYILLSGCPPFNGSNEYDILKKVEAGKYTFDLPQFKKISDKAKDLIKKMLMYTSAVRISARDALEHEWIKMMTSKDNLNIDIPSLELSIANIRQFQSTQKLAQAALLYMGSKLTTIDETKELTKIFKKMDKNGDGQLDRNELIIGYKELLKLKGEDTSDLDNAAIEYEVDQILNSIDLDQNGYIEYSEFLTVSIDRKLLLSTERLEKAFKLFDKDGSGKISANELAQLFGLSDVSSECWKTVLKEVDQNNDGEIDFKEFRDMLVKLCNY
Sequence of L-lactate dehydrogenase (Plasmodium falciparum (isolate CDC / Honduras)) (Q27743 whole entry, looked up): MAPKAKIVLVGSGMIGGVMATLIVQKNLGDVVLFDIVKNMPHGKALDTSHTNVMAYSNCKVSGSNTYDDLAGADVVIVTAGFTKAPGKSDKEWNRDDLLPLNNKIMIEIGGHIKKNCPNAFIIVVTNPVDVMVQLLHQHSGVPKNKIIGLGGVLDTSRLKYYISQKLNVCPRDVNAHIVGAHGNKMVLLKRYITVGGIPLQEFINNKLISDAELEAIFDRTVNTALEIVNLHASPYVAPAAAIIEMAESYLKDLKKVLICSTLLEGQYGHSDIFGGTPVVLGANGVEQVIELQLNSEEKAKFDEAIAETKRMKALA
Sequence of Calcium-dependent protein kinase 1 (Plasmodium falciparum (isolate 3D7)) (P62344 whole entry, looked up): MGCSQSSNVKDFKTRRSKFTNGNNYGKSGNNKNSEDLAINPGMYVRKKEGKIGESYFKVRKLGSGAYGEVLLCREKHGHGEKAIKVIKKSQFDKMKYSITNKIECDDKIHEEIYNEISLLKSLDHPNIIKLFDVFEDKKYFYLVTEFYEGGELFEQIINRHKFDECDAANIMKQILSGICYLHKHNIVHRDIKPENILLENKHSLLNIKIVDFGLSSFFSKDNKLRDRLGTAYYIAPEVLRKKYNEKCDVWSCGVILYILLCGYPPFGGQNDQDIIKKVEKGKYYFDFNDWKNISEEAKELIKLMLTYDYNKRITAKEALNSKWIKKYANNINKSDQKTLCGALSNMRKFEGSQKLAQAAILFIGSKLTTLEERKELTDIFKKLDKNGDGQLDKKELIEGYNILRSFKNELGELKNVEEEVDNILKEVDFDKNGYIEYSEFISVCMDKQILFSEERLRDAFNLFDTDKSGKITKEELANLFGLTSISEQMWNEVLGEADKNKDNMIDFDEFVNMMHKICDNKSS
Sequence of Protein kinase 7 (PK7), Plasmodium falciparum 3D7 (PF3D7_0213400) (Q7YTF7 1-343): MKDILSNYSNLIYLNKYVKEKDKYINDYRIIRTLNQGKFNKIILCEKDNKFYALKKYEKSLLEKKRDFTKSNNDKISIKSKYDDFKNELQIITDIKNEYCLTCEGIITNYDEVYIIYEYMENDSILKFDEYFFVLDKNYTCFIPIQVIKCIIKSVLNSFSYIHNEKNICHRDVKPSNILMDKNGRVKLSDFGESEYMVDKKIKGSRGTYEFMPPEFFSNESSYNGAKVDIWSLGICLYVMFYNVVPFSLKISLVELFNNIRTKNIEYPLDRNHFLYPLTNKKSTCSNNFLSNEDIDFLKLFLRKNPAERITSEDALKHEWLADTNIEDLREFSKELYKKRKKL
Sequence of Plasmodium falciparum protein kinase 6 (PK6, PF3D7_1337100) (Q8IDW1 1-305): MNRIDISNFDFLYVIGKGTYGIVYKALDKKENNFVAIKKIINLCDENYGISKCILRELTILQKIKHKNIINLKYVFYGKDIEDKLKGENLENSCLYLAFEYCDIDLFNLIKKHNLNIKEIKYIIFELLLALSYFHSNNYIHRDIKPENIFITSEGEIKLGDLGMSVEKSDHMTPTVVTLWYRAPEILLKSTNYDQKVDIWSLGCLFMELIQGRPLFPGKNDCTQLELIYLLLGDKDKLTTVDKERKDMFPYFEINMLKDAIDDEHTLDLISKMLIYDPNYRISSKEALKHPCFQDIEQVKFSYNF

Take `O=[N+]([O-])c1ccc(C=NNc2nc3ccccc3[nH]2)cc1`: the results for the growth inhibition in experiment [1] and in experiment [4] were 98% (active) and 101% (active), respectively. Besides, the inhibition in experiment [2] was 11%; in experiment [3], -6%. In addition, the result in experiment [5], in experiment [6], in experiment [7] and in experiment [8] was inactive.

As for `CN(C)Cc1ccc(-c2ccc3c(Nc4ccc(Oc5ccccc5)cc4)ccnc3c2)o1`, the results for the growth inhibition in experiment [1] and in experiment [4] were 100% (active) and 101% (active), respectively. Further, the inhibition was 10% in experiment [2] and 2% in experiment [3]. Moreover, the result in experiment [5], in experiment [6], in experiment [7] and in experiment [8] was inactive.

For `CC(C)c1ccc(S(=O)(=O)Nc2cccc(CCN3CCC(N4CCCCC4)CC3)c2)cc1`, the growth inhibition is 35% in experiment [1] and 101% (active) in experiment [4]. Also, the values for the inhibition in experiment [2] and in experiment [3] were 37% and 6%, respectively. For the same compound, the result in experiment [5], in experiment [6], in experiment [7] and in experiment [8] was inactive.

As to `Cc1noc(C)c1-c1cccc(CNCc2ccc(-c3ccc(-c4nc5ccc(F)cc5[nH]4)s3)cc2)c1`, the growth inhibition was 93% (active) in experiment [1] and 102% (active) in experiment [4]. Besides, the inhibition in experiment [2] is 45%; in experiment [3] it was 6%. Also, the outcome in experiment [5], in experiment [6], in experiment [7] and in experiment [8] was inactive.

Turning to `COc1cccc(-c2csc(C(=O)NC3CCCCN(Cc4ccc(C(C)(C)C)cc4)C3)c2)c1` (centres undefined), the growth inhibition in experiment [1] is 66% (active); in experiment [4], 97% (active). Also, the values for the inhibition in experiment [2] and in experiment [3] were 9% and -2%, respectively. The result in experiment [5], in experiment [6], in experiment [7] and in experiment [8] was inactive.

On to `O=C(Nc1ccc(OC2CCN(Cc3ccc(F)cc3)C2)c(Cl)c1)c1ccccc1` (centres undefined), for which the growth inhibition in experiment [1] was 86% (active); in experiment [4] it was 91% (active). Besides, the inhibition in experiment [2] was 11%; in experiment [3] it was 0%. The outcome in experiment [5], in experiment [6], in experiment [7] and in experiment [8] was inactive.

With `CCn1c(-c2nonc2N)nc2cnc(Oc3cccc(NC(=O)c4ccc(OCCN(C(C)C)C(C)C)cc4)c3)cc21`, the results for the growth inhibition in experiment [1] and in experiment [4] were 10% and 97% (active), respectively. In addition, the inhibition in experiment [2] was 63% (active); in experiment [3], -6%. In addition, the result in experiment [5], in experiment [6], in experiment [7] and in experiment [8] was inactive.

In the case of `CCN1CCN(CCCNc2c3ccccc3nc3ccccc23)CC1`, the growth inhibition in experiment [1] is 3%; in experiment [4] it was 100% (active). For the same compound, the inhibition in experiment [2] was 44%; in experiment [3], -1%. The outcome in experiment [5], in experiment [6], in experiment [7] and in experiment [8] was inactive.

On to `COc1cc(-c2nc3ccc(N4CCN(C)CC4)cc3[nH]2)cc(OC)c1OC`, for which the growth inhibition in experiment [1] is 15%; in experiment [4], 87% (active). Moreover, the inhibition in experiment [2] is 6%; in experiment [3] it was 0%. The outcome in experiment [5], in experiment [6], in experiment [7] and in experiment [8] was inactive.

`O=C(Nc1nc(-c2ccccn2)cs1)c1ccc(Br)s1`: the growth inhibition in experiment [1] was 84% (active); in experiment [4], 96% (active). Moreover, the figures for the inhibition in experiment [2] and in experiment [3] were 40% and 7%, respectively. The outcome in experiment [5], in experiment [6], in experiment [7] and in experiment [8] was inactive.

For the compound `CC(=O)Nc1ccc(C(=O)Nc2cccc(-c3cccc(-c4nc5ccc(F)cc5[nH]4)c3)c2)cn1`, the growth inhibition in experiment [1] was 98% (active); in experiment [4] it was 99% (active). Further, the inhibition in experiment [2] was -5%; in experiment [3], 1%. For the same compound, the result in experiment [5], in experiment [6], in experiment [7] and in experiment [8] was inactive.

On to `CC(=O)Nc1cc(C(=O)Nc2ccc(C3=NCCN3)cc2)ccc1C(=O)Nc1ccc(C2=NCCN2)cc1`, for which the growth inhibition in experiment [1] is 92% (active); in experiment [4], 96% (active). The inhibition in experiment [2] was 12%; in experiment [3], -3%. Besides, the result in experiment [5], in experiment [6], in experiment [7] and in experiment [8] was inactive.

Regarding `Cc1cccc2[nH]c(-c3cccc(-c4ccc(C(=O)NCc5ccccc5S(C)(=O)=O)cc4)c3)nc12`, the growth inhibition was 27% in experiment [1] and 100% (active) in experiment [4]. The inhibition in experiment [2] is 17%; in experiment [3] it was 1%. In addition, the result in experiment [5], in experiment [6], in experiment [7] and in experiment [8] was inactive.

For the compound `COc1cc2c(C3CCN(CC4CCC(NC(=O)/C=C/c5ccc(Cl)c(Cl)c5)CC4)CC3)c[nH]c2cn1` (centres undefined), the growth inhibition in experiment [1] is 100% (active); in experiment [4] it was 101% (active). Also, the inhibition in experiment [2] is 44%; in experiment [3], -5%. The result in experiment [5], in experiment [6], in experiment [7] and in experiment [8] was inactive.

In the case of `CNC(=O)COc1ccc(Nc2nnc(-c3ccc(C)c(S(=O)(=O)NCC4CCCO4)c3)c3ccccc23)cc1` (centres undefined), the values for the growth inhibition in experiment [1] and in experiment [4] were 68% (active) and 90% (active), respectively. Further, the inhibition in experiment [2] was -8%; in experiment [3] it was 0%. Also, the outcome in experiment [5], in experiment [6], in experiment [7] and in experiment [8] was inactive.

Regarding `COc1cccc2c(NN=Cc3ccccc3Cl)cc(C)nc12`, the growth inhibition in experiment [1] was 100% (active); in experiment [4], 102% (active). Besides, the figures for the inhibition in experiment [2] and in experiment [3] were 22% and -2%, respectively. Further, the result in experiment [5], in experiment [6], in experiment [7] and in experiment [8] was inactive.

As for `O=C(Nc1ccc(Cn2ncc(N3CCNCC3)c(Cl)c2=O)cc1)Nc1ccc(-c2ccccc2)cc1`, the growth inhibition in experiment [1] was 33%; in experiment [4], 98% (active). The inhibition in experiment [2] is 29%; in experiment [3], -1%. In addition, the result in experiment [5], in experiment [6], in experiment [7] and in experiment [8] was inactive.

Take `C=CCc1ccccc1OCC(O)CN(C1CCCCC1)C1CCCCC1` (centres undefined): the growth inhibition in experiment [1] was 84% (active); in experiment [4] it was 93% (active). In addition, the inhibition in experiment [2] is 50% (active); in experiment [3], 1%. Moreover, the result in experiment [5], in experiment [6], in experiment [7] and in experiment [8] was inactive.

(Values after PubChem BioAssay.)
